IDE exosite FP – exo-site inhibitors of human IDE, primary screen, biochemical, fluorescence anisotropy, probe displacement. purified IDE, FL-6b probe fluorescence polarization; stronger effect = lower value. z-score at 20 µM. hit rate 6.3% among 17,000;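 active means z-score of -3 or lower, meaning strong loss of probe binding signal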;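 further: His-tagged human IDE residues 42-1019 made in E. coli with 30 nM FL-6b probe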
Target sequence (P14735 42-1019 limits assumed): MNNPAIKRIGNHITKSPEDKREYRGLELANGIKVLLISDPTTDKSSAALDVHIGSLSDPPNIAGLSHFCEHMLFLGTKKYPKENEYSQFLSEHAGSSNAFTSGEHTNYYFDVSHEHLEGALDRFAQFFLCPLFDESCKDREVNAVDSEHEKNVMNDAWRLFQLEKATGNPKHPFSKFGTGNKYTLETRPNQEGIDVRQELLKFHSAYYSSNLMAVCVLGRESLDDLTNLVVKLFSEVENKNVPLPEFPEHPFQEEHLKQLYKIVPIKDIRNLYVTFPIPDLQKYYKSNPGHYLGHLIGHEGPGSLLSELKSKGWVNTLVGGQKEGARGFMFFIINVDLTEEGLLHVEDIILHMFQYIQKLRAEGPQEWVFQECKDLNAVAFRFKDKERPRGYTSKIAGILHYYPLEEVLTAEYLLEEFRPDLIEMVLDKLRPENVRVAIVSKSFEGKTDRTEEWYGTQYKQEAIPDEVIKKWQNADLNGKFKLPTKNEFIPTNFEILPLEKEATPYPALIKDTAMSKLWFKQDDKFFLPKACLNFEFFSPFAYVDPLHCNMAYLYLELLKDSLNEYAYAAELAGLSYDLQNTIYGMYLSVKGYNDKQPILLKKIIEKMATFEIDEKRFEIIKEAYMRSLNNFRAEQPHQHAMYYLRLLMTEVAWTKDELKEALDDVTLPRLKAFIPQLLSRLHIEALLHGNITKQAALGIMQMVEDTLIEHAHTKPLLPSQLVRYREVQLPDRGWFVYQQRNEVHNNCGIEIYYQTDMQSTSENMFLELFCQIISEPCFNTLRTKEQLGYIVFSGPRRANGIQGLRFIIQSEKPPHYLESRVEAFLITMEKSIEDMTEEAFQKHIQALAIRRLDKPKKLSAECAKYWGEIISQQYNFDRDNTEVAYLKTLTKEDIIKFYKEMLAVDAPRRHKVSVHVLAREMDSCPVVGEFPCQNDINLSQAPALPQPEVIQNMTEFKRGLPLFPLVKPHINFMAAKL
* hit, by the source's call. This is one part of a sample in which hits are shown more often than they occur.

SMILES | IDE exosite FP
CCCN(C)C[C@@H]1Oc2ncc(-c3cccc(OC)c3)cc2C(=O)N([C@H](C)CO)C[C@@H]1C | 0.28
O=C(c1ccccn1)N1CC(=O)N2[C@H](CO)[C@@H](c3ccc(C#Cc4ccccc4)cc3)[C@H]2C1 | -9.4*
O=C(c1cnccn1)N1CC(=O)N2[C@H](CO)[C@@H](c3ccc(C4=CCCCC4)cc3)[C@H]2C1 | 0.26
C[C@@H]1CN([C@@H](C)CO)C(=O)c2cc(NS(=O)(=O)c3cn(C)cn3)ccc2O[C@H]1CN(C)S(=O)(=O)c1ccc(F)cc1 | -0.032
CCCNC(=O)N1CC(=O)N2[C@H](C1)[C@@H](c1ccc(-c3ccc(C)cc3)cc1)[C@@H]2CO | -2.4
CCCC#Cc1ccc([C@@H]2[C@H](CO)N3C(=O)CN(C(=O)NCCC)C[C@@H]23)cc1 | 1.5
CCCC#Cc1ccc([C@H]2[C@H](CO)N3C(=O)CN(C(=O)c4cccc(F)c4)C[C@@H]23)cc1 | 0.27
O=C1CN(S(=O)(=O)Cc2ccccc2)C[C@H]2[C@@H](c3ccc(C#CCC4CCCC4)cc3)[C@@H](CO)N12 | 2.2
O=C(c1ccc(F)cc1)N1CC(=O)N2[C@H](C1)[C@H](c1ccc(-c3ccccc3F)cc1)[C@@H]2CO | 4.9
O=C(c1cccc(F)c1)N1CCCCN2[C@H](CO)[C@H](c3ccc(/C=C/c4ccccc4)cc3)[C@@H]2C1 | -1.4
O=C(C[C@@H]1CC[C@@H]2[C@H](COC[C@@H](O)CN2C(=O)Nc2ccccc2)O1)NCc1ccccc1F | -0.31
O=C(NC[C@H]1[C@@H](c2ccccc2)[C@@H](CO)N1Cc1ccccn1)C1CC1 | 4.8
CS(=O)(=O)N1CCCCN2[C@H](CO)[C@@H](c3ccc(Br)cc3)[C@H]2C1 | 2.4
CCCC#Cc1ccc([C@@H]2[C@H](CO)N3C(=O)CN(C(=O)Nc4cccc(F)c4)C[C@@H]23)cc1 | -0.095
COCC(=O)N1CC(=O)N2[C@H](CO)[C@@H](c3ccc(C#CCc4ccccc4)cc3)[C@H]2C1 | 0.95
OC[C@@H]1[C@H](c2ccc(C#CC3(O)CCCC3)cc2)[C@H]2CN(Cc3cccnc3)CCCCN12 | -0.7
COc1cccc(NC(=O)Nc2ccc3c(c2)C(=O)N(C)C[C@H](OC)[C@H](C)CN[C@H](C)CO3)c1 | 1.7
COCC#Cc1ccc([C@@H]2[C@H]3CN(C(=O)COC)CCCCN3[C@H]2CO)cc1 | 0.85
O=C1CN(S(=O)(=O)Cc2ccccc2)C[C@H]2[C@H](c3ccc(C#Cc4cccnc4)cc3)[C@H](CO)N12 | -0.55
CC(=O)N1CC(=O)N2[C@H](C1)[C@H](c1ccc(C#CC(C)C)cc1)[C@@H]2CO | 0.56
Cc1ccccc1-c1ccc([C@@H]2[C@@H](CO)N3C(=O)CN(C(=O)Cc4ccccn4)C[C@H]23)cc1 | -5.8*
O=C(c1cccc(F)c1)N1CC2(C1)[C@H](c1ccccc1)[C@H](CO)N2Cc1ccccn1 | 0.9
N#C[C@H]1[C@@H](c2ccccc2-c2ccccc2F)[C@H](CO)N1C(=O)c1cccc(F)c1 | 1.1
CO[C@@H]1CN(C)C(=O)c2ccc(NC(=O)NC3CCCCC3)cc2OC[C@@H](C)NC[C@H]1C | -0.075
O=C(Nc1ccc2c(c1)[C@@H]1C[C@H](CC(=O)N3CCOCC3)O[C@@H](CO)[C@@H]1O2)Nc1ccccc1F | -0.75
SMILES | IDE exosite FP
O=C(c1cccc(F)c1)N1CC(=O)N2[C@@H](CO)[C@H](c3ccc(-c4cccnc4)cc3)[C@@H]2C1 | 1.5
COCC(=O)N1CCCCN2[C@H](C1)[C@@H](c1ccc(C#Cc3ccc(OC)cc3)cc1)[C@@H]2CO | 4.1
CCCNC(=O)N1CC(=O)N2[C@H](C1)[C@H](c1ccc(-c3ccc(C)cc3)cc1)[C@@H]2CO | -3.6*
O=C(C[C@@H]1CC[C@H]2[C@@H](COC[C@H](O)CN2C(=O)c2ccncc2)O1)NCc1cc(F)cc(F)c1 | 0.61
CN1C(=O)c2cc(NS(=O)(=O)c3cccc(F)c3)ccc2OC[C@H]2O[C@@H](CC(=O)N3CCc4ccccc4C3)CC[C@@H]21 | 0.27
Cc1cccc(-c2ccc([C@@H]3[C@@H](CO)N4CCCCN(S(=O)(=O)c5ccccc5C)C[C@@H]34)cc2)c1 | -20*
Cc1cccc(S(=O)(=O)N2CCCCN3[C@H](CO)[C@H](c4ccc(C#CC5CC5)cc4)[C@H]3C2)c1 | 1.5
COc1ccccc1C#Cc1ccc([C@H]2[C@H]3CN(CCC(F)(F)F)CCCCN3[C@H]2CO)cc1 | -7.2*
Cc1cccc(-c2ccc([C@H]3[C@@H](CO)N4CCCCN(Cc5ccncc5)C[C@@H]34)cc2)c1 | -5.8*
Cc1cccc(-c2ccc([C@@H]3[C@H](CO)N4CCCCN(Cc5cncnc5)C[C@@H]34)cc2)c1 | -7.5*
CCC(=O)N1CCCCN2[C@H](C1)[C@H](c1ccc(C#Cc3ccccc3F)cc1)[C@@H]2CO | -4.6*
O=C1CN(S(=O)(=O)Cc2ccccc2)C[C@@H]2[C@@H](c3ccc(C#Cc4cccnc4)cc3)[C@H](CO)N12 | -1.8
C/C=C/c1ccc(C2[C@H]3CNC[C@@H]2N3Cc2ccccc2C(F)(F)F)cc1 (stereo partly drawn) | 0.72
C[C@@H]1CN([C@@H](C)CO)C(=O)c2c(c3ccccc3n2C)-c2ccccc2CO[C@H]1CN(C)C(=O)NC1CCCCC1 | 0.61
COc1cccc(C#Cc2ccc([C@@H]3[C@H](CO)N4C(=O)CN(S(=O)(=O)c5ccccc5C)C[C@@H]34)cc2)c1 | 0.75
CCCNC(=O)N1CC2(C1)CN(Cc1ccc(F)cc1)[C@H](CO)c1[nH]c3cc(OC)ccc3c12 | 0.53
COCC(=O)N1CCCCN2[C@@H](CO)[C@H](c3ccc(C#Cc4ccc(OC)cc4)cc3)[C@@H]2C1 | -3.1*
C/C=C/c1ccccc1[C@@H]1[C@@H](C#N)N(C(=O)c2cccnc2)[C@@H]1CO | 1.1
CCC(=O)N1CCCCN2[C@H](C1)[C@H](c1ccc(-c3cccnc3)cc1)[C@@H]2CO | 2.5
OC[C@@H]1[C@H](c2ccc(-c3ccc(F)cc3)cc2)[C@H]2CN(Cc3cccnc3)CCCCN12 | 1.2
CC(=O)N(C)C[C@@H]1[C@H](c2ccc(-c3cccnc3)cc2)[C@H](CO)N1C(=O)C1CC1 | 0.051
CCNC[C@@H]1[C@@H](c2ccc(-c3ccc(F)cc3)cc2)[C@H](CO)N1S(C)(=O)=O | 2.8
O=C(C[C@@H]1CC[C@@H](NC(=O)CC2CC2)[C@@H](CO)O1)NCC(F)(F)F | 1.4
COc1ccccc1-c1ccc([C@H]2[C@H](C#N)N[C@@H]2CO)cc1 | -12*
CC(C)NC(=O)N1CC(=O)N2[C@H](C1)[C@H](c1ccc(/C=C/c3ccccc3)cc1)[C@@H]2CO | -3.8*
SMILES | IDE exosite FP
OC[C@@H]1[C@H](c2ccc(C#Cc3ccccc3F)cc2)[C@H]2CN(CC3CCOCC3)CCCCN12 | -2.3
COCC(=O)N1CCCCN2[C@@H](CO)[C@@H](c3ccc(C#Cc4ccccc4)cc3)[C@@H]2C1 | -8.5*
O=C(Nc1cccc(F)c1)N1CC(=O)N2[C@@H](CO)[C@@H](c3ccc(-c4ccccc4F)cc3)[C@@H]2C1 | -1.9
OC[C@H]1[C@H](c2ccc(-c3ccc(F)cc3)cc2)[C@H]2CN(Cc3cccnc3)CCCCN21 | 1.4
COc1cccc(NC(=O)C[C@H]2CC[C@@H]3[C@H](COc4ccc(NC(=O)C5CC5)cc4C(=O)N3C)O2)c1 | -0.74
O=C(NC1CCCC1)N1CC(=O)N2[C@H](C1)[C@@H](c1ccc(-c3ccc(F)cc3)cc1)[C@@H]2CO | 1.2
CN1C(=O)c2cc(NC(=O)NCc3ccccc3)ccc2OC[C@@H]2O[C@H](CC(=O)NCC3CCCCC3)CC[C@H]21 | 0.27

Source: PubChem
